We go through 40 compounds from ChEMBL document CHEMBL3433997, “St. Jude Leishmania screening dataset” (2016).

The term inhibition denotes the change of the read-out against control, counted positive when it falls.

The structures appear in SMILES notation.

The target of this assay is Solute carrier family 2, facilitated glucose transporter member 1 (Homo sapiens) (UniProt P11166). As to the kind of experiment: ST_JUDE_LEISH: Cytotoxicity at 2uM final concentration against transgenic Leishmania Mexicana promastigotes LmGLUT1 that are glucose transport deficient and complemented with the human glucose transporter GLUT1. Activity is measured by DNA content using SYBR green in vitro. The assay is classed as functional.
Solute carrier family 2, facilitated glucose transporter member 1 (Homo sapiens), sequence (P11166 whole entry): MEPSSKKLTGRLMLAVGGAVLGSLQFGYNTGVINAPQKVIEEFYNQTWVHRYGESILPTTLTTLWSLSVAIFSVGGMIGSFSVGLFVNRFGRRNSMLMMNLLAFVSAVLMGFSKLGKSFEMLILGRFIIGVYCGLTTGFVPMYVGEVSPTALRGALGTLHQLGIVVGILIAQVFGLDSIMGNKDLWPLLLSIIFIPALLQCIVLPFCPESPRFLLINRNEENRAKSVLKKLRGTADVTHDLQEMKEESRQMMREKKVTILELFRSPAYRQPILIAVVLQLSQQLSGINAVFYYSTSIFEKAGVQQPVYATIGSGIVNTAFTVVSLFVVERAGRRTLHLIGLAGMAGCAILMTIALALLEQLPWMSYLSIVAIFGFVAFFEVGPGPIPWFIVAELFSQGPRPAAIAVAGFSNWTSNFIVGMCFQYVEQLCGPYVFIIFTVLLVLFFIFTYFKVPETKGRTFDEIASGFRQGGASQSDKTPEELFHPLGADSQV
Turning to `CC1CCc2sc(-c3nnc(SC(C)C(=O)N4CCCC4)o3)cc2C1` (stereo not given), the inhibition worked out at 2.14%.
Regarding `CCOC(=O)c1ccc(NC(=O)Nc2cccc(-c3ccc(-c4nc5cc(F)ccc5[nH]4)cc3)c2)cc1`, the inhibition came out at 2.21%.
With `O=C(n1c(-c2cc3ccccc3n2C(=O)C(F)(F)F)cc2ccccc21)C(F)(F)F` the figure was 4.6%.
The value for `COc1ccc(-c2cnc3ccc(NCc4ccc(S(N)(=O)=O)cc4)nn23)cn1` was 4.78%; that for `CCS(=O)(=O)Nc1ccc2c(c1)/C(=C(/Nc1ccc(CN3CCCCC3)cc1)c1ccccc1)C(=O)N2` was 83.1%; that for `CS(=O)(=O)c1ccc(CCNCc2ccc(-c3ccc(CN(C(=O)c4ccc(Cl)nc4)C4CCN(Cc5ccccc5)CC4)cc3)nc2)cc1` was 4.37%.
The value for `CC1CCCCC1N(C)C1CCN(CCCNC(=O)C=Cc2ccccc2Cl)CC1` (stereo not given) was -0.22%; that for `NC(=O)c1c(Cl)nc2ccccc2c1Cl` was 4.35%; that for `Cc1cccc(Cn2ccc3c(N)nc(N)nc32)c1` was 4.57%.
In the case of `CN1CCCN(Cc2ccc(-c3cccc(NC(=O)c4ccc(Cl)cc4)c3)cc2)CC1`, the inhibition was 3.92%.
The value for `O=C(O[C@H]1CN[C@H](C#Cc2cc3ncnc(Nc4ccc5c(ccn5S(=O)(=O)c5cccs5)c4)c3s2)C1)N1CCOCC1` was 9.76%; that for `COc1ccc(NS(=O)(=O)c2ccccc2Br)cc1N1CCN(C)CC1` was 0.24%; that for `COc1ccc(C2NCCc3c2[nH]c2ccccc32)cc1CN1CCN(c2ccc(F)cc2)CC1` (stereo not given) was 3.17%.
The value for `COc1cccc(C2CCN(CCN3CCC(CNC(=O)c4ccc(-c5ccc(C(F)(F)F)cc5)cc4)CC3)CC2)c1` was -0.53%; that for `O=C(Nc1ccccc1)N(Cc1cccc(-c2ccc(CNC3CCCC3)cc2)c1)C1CCN(Cc2ccccc2)CC1` was 5.58%; that for `Cc1ccc(NC(=O)c2cccc(CN3CCCN(CC4CCCCC4)CC3)c2)cc1F` was -0.17%.
For `N=C(N)NCC=C(c1ccccc1)c1ccccc1`, the inhibition stood at 8.32%.
On to `COc1ccc(CCn2c(=N)c(C(=O)NCc3cccnc3)cc3c(=O)n4ccccc4nc32)cc1`, for which the inhibition turned out to be 11.7%.
As for `COc1ccc2ncc(C)c(CCN3CCC(NCc4ccc5c(n4)NC(=O)CS5)CC3)c2c1`, the inhibition turned out to be 8.73%.
With `Cc1ccc(CNC(=O)[C@H](Cc2ccccc2)Nc2cc(C)nc(NCC3CCCCC3)n2)cc1`, the inhibition stood at 3.25%.
With `CCn1c2ccccc2c2cc(C=NN=c3cc(C)[nH]c4ccccc34)ccc21` the figure was 4.76%; with `O=C(CC1CCCC1)N(Cc1ccc(-c2ccc(CNC3Cc4ccccc4C3)cc2)cc1)CC1CCCCN1` (stereo not given), 38.3%.
The value for `COc1ccccc1CCCON1C(=N)N=C(N)NC1(C)C` was 5.24%.
As to `NC1=NC(c2ccccc2)(c2ccccc2)C(=O)N1CCOc1ccccc1`, the inhibition came to 1.06%.
As for `CC(C)c1sc(-c2ccc(C(C)(C)C)cc2)nc1C(=O)NCCCN1CCCC1=O`, the inhibition was determined as 1.02%.
In the case of `COc1ccc(-c2nc3cccnc3n2CC(=O)Nc2c(C)cc(C)cc2C)c(OC)c1`, the inhibition was -0.28%.
The value for `CC(=O)Nc1ccc(CN2CCC(NC(=O)c3ccc(-c4cccc(OC(C)C)c4)s3)CC2)cc1` was 6.04%; that for `CC(C)CCCC(C)(C)NC[C@@H](O)[C@H](Cc1ccccc1)NC(=O)c1cc(NC(C)C)cc(N2CCCCS2(=O)=O)c1F` was 7.51%; that for `O=C(Nc1ccc(-c2ccccc2)cc1)Nc1cccc(Cn2nc(Cl)c(N3CCNCC3)cc2=O)c1` was 0.77%.
The value for `CC(C)NCC(=O)Nc1cccc(C(=O)Nc2cccc(C(F)(F)F)c2)c1` was 4.13%.
The value for `CC(C)(C)c1ccc(CNC(=O)c2cc(CNC3CCC(N)CC3)ccc2O)cc1` (stereo not given) was 0.08%; that for `O=C(Nc1cccc(-c2cccc(-c3nc4ccccc4[nH]3)c2)c1)c1csnn1` was 5.15%.
On to `CCOc1ccc2ccccc2c1CNCCCCCCNCc1c(OCC)ccc2ccccc12`, for which the inhibition is 7.3%.
On to `O=C(NCCCCCN1CCC(c2c[nH]c3ccccc23)CC1)Nc1cccc(Cl)c1`, for which the inhibition is 2.7%.
The value for `CCCN1CCN(CC(O)CNC(=O)Nc2ccc(Cl)cc2)CC1` (stereo not given) was 2.81%; that for `COc1ccc(-c2ccc(NC(=O)c3ccc(Cl)cc3)cc2)cc1CN1CCN(C)CC1` was -0.67%.
The value for `CN1CCC(c2ccc(NC(=O)c3ccc(-c4cccc(C(F)(F)F)c4)o3)cc2)CC1` was 2.13%.
The value for `COc1ccc2c(NN=Cc3ccncc3)ccnc2c1` was -0.81%; that for `COc1cc(C(=O)NC2CC(C)(C)N(C)C(C)(C)C2)ccc1-c1nc2cc(Cl)c(Cl)cc2[nH]1` was -0.5%; that for `O=C(NC1CCC(N2CCC(c3ccccc3C(F)(F)F)CC2)CC1)c1cc2ccccc2[nH]1` (stereo not given) was 8.86%.
